HP1b chromo inh: inhibitors of HP1-beta chromodomain binding to methylated histone tails. P83916. AlphaScreen HP1-beta / biotin-H3K9me3 peptide binding. Potency, µM (series often up to 114 µM), without a hit: at the top dose activity change, negative = inhibition, most hits filed as inhibitors. actives 0.56% (n = 390,000). AID 540317; note: potency is the fitted concentration of half-maximal effect; nearly all actives have a fitted effect of over 70% in size
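Compound inhibition of the preformed complex between 50 nM HP1-beta and 50 nM biotinylated H3K9me3 peptide was read by AlphaScreen. Buffer was PBS pH 7.4 with 0.01% Tween-20. Incubations ran 30 min at room temperature, with 10 ug/mL donor/acceptor beads.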
PI5P4K alpha inh: blocks human PI5P4K alpha kinase activity. P48426. PI5P4Kalpha enzyme, ADP-Glo luminescence, 60 min; stronger effect = lower value. max response, %. actives 1.2% (n = 330,000). AID 652105; active = max response of -50% or lower; inconclusive = between -30% and -50%; inactive = -30% or higher; note: value at the top dose of about 77 µM; % is set by controls: 0 for no effect and ±100 for the full control effect
Target sequence (P48426 whole entry, looked up): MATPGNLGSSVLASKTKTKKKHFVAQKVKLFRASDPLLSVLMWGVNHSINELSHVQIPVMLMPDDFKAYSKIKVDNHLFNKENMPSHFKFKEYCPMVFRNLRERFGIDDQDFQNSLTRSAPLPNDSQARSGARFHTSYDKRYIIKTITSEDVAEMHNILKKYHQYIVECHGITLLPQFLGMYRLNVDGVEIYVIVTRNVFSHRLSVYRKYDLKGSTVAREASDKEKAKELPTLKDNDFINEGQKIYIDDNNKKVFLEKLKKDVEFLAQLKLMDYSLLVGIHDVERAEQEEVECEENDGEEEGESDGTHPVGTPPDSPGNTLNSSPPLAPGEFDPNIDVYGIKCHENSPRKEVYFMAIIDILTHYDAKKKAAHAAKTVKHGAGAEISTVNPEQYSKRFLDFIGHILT
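ADP-Glo luminescence end-point after a 60 min room-temperature kinase reaction. PI5P4Kalpha and substrate in HEPES pH 7.4 buffer with EGTA, 0.1% CHAPS and 5% DMSO; ATP at 5 microM final.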
BAZ2B inh: inhibitors of human BAZ2B bromodomain; actives 4.4% (n = 360,000); Q9UIF8; Potency, µM (highest dose often 114 µM), inactives show at the highest dose activity change, negative = inhibition, most hits filed as inhibitors; AlphaScreen BAZ2B-H3K14Ac peptide displacement; AID 504333; note: potency is the fitted concentration of half-maximal effect; % is set by controls: 0 for no effect and ±100 for the full control effect; nearly all actives have a fitted effect of over 60% in size
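In this displacement format the biotinylated H3(5-23) peptide acetylated at Lys14 serves as ligand at 50 nM, with BAZ2B at 50 nM in PBS pH 7.4 containing 0.01% Tween-20. Donor and acceptor beads are 10 ug/mL final.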
PLK1 PBD block: PLK1 (human) polo-box domain binding inhibition | P53350 | actives 2.8% (n = 360,000) | Potency, µM, for inactives: max response, negative = inhibition, actives largely listed as inhibitors | Plk1 PBD binding of FITC phosphopeptide, fluorescence polarization | AID 720504; note: potency is the fitted concentration of half-maximal effect; series mostly up to about 57 µM; % is set by controls: 0 for no effect and ±100 for the full control effect; nearly all actives have a fitted effect of over 65% in size
G9a block: inhibitors of human histone lysine methyltransferase G9a | Q96KQ7 | G9a H3K9 monomethylation, AlphaScreen, 2 h | Potency, µM (titrated, usually from 102 µM), for inactives: top-dose activity, negative = inhibition, usual class: inhibitors | AID 504332 | actives 8.8% (n = 350,000); note: potency is the fitted concentration of half-maximal effect; % is set by controls: 0 for no effect and ±100 for the full control effect; nearly all actives have a fitted effect of over 75% in size
Target sequence (Q96KQ7 913-1193 limits assumed): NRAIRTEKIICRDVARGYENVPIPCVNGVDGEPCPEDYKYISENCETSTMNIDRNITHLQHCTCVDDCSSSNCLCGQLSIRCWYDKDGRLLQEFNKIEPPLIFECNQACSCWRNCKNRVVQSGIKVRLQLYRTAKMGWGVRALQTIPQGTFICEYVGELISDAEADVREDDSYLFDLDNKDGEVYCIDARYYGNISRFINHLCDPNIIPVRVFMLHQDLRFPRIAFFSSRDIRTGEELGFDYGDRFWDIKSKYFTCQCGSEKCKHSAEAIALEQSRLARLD
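Readings reflect AlphaScreen signal from monomethyl-H3K9 antibody detection. HMT at 20 nM; substrate b-H3K9 500 nM; cofactor SAM 20 uM; 2 h RT reaction; compounds tested as titrations in qHTS with 15 min preincubation.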
JMJD2A Tudor: inhibitors of human JMJD2A Tudor domain; O75164; AlphaScreen JMJD2A-Tudor / H3K4me3 peptide binding; Potency, µM (titrated, usually from 114 µM), for inactives: at the top dose activity change, negative = inhibition, actives largely listed as inhibitors; actives 4.4% (n = 390,000); AID 504339; note: potency is the fitted concentration of half-maximal effect; % is set by controls: 0 for no effect and ±100 for the full control effect; nearly all actives have a fitted effect of over 50% in size
* = called active by the depositor; ? = inconclusive; / = no result shown; [ ] = dose if it differs, or a comment. Hits are enriched below; roughly 12% of the tested compounds scored in any of these assays. Unless noted, calls come from the whole dose curve; as a rule, active = well fitted curve in the direction sought with a large enough effect; inconclusive = small, poorly fitted or top-dose-only effect, or another doubt; inactive = no such curve, though single readings can be large; an effect the other way counts as inactive or inconclusive.

SMILES | HP1b chromo inh | PI5P4K alpha inh | BAZ2B inh | PLK1 PBD block | G9a block | JMJD2A Tudor
CCCCOC(=O)c1ccc(Nc2ncnc3[nH]ncc23)cc1 | 18% | / | -3% | / | -5%[59 µM] | -14%
CCN(CC(=O)Nc1ccc(OC)cc1)CC(=O)Nc1sc2c(c1C(=O)OC)CCCC2 | 24% | -6 | -28% | -4% | 15%[2.33 µM] | ?
Cn1c(=O)c2ncn(CC(=O)NCCOc3ccc(C(C)(C)C)cc3)c2n(C)c1=O | 5% | 2 | 0% | -12% | 40µM* | -2%
O=C(NN1C(=O)/C(=C/c2cccc(O)c2)SC1=S)c1ccccc1O | -18%[57 µM] | -18 | 45µM* | -27% | -8%[59 µM] | 45µM*
CC(=O)N(Cc1cc(=O)[nH]c2ccccc12)c1ccccc1C | -3% | -25 | -1% | -9% | 25µM* | ?
COc1ccc(NC(=O)c2c(NCc3cccs3)sc3c2CCCC3)cc1 | -4% | / | -36% | / | 14µM* | ?
Cc1cccc(N2CCN(CC(=O)Nc3ccccc3[N+](=O)[O-])CC2)c1C | 1% | / | -5% | -4% | 24% | -18%
CCOC(=O)c1c(-c2ccccc2)oc2ccc(O)c(CN3CCN(C)CC3)c12 | -8% | 30 | -38% | 0% | 50µM* | -27%
O=C(Nc1ccc(N2CCCC2)cc1)C(c1ccccc1)c1ccccc1 | -13% | -1 | ? | -1% | 32µM* | ?
COc1ccccc1NC(=O)c1c(C)oc2c1CCCC2 | 47% | 9 | 11% | -1% | 4%[59 µM] | 25%
CCc1ccc(OCc2nnc(SCCN3CCOCC3)n2CC)cc1 | ? | / | / | 1% | 7.1µM* | 3.2µM*
Cc1ccc(C)c2[nH]c(=O)c(CN(Cc3ccc4c(c3)OCO4)Cc3nnnn3Cc3ccco3)cc12 | 25% | 0 | -38% | -6% | -48%[59 µM] | -31%
COc1ccc(N=C2C(=Nc3ccc(OC)cc3)N(c3ccc(OC)cc3)C(=S)N2C)cc1 | 7.1µM* | / | 2.8µM* | -5% | 5µM* | 8.9µM*
O=C(/C(N=Nc1cccc([N+](=O)[O-])c1)=C(/O)c1ccc(Br)cc1)C(F)(F)F | / | / | 25µM* | / | 40µM* | /
COc1cc(C(=O)OCCc2c(C)nc3nc[nH]n3c2=O)cc(OC)c1OC | 52% | -1 | -20% | -7% | -22% | 5%
CCOc1ccc(CCNC(=O)c2ccc(Cl)c(S(=O)(=O)N3CCOCC3)c2)cc1OCC | ? | -11 | 56µM* | -7% | 56µM* | ?
COc1ccc(SCC(O)Cn2c3ccccc3c3ccccc32)c(OC)c1 (configuration not stated) | / | 41 | / | -2% | / | /
O=C(COC(=O)c1ccc(NS(=O)(=O)c2cccs2)cc1O)NCc1ccccc1 | 26% | ? | -9% | 5% | -26% | -12%
COC(=O)C1CCN(c2csc3ccc(Cl)cc3c2=O)CC1 | 33%[57 µM] | / | -22% | / | -35%[59 µM] | -13%
CCOc1ccc(C(=O)NCC(=O)N2CCCCCCC2)cc1 | 36% | -4 | -3% | -3% | 11%[12.7 µM] | -24%
COC(=O)CCCC1=CC2=C(c3ccccc3)C(=O)C(C)(OC(=O)C3CCCC3)C(=O)C2=CN1Cc1ccco1 (configuration not stated) | -6% | 5 | 71µM* | 0% | 1%[12.7 µM] | ?
CCOc1cccc2cc(C(=O)NCc3ccccc3)c(=N)oc12 | 54% | -3 | 0% | -2% | -3% | 1%
CCOC(=O)c1c(N2C(=O)Nc3cc(Cl)c(Cl)cc3N2O)sc2c1CCCCC2 | ? | ? | ? | 13µM* | / | 79µM*
CC(=O)c1ccc(OCC(=O)N2CCCC(Nc3ccc(C)c(C)c3)C2)cc1 (configuration not stated) | 17% | 3 | -18% | -9% | 44% | -24%
CCCn1c(N)c(C(=O)CSc2nc3ncc(Cl)cc3[nH]2)c(=O)n(C)c1=O | 22% | -3 | 1% | -19% | -14%[2.33 µM] | -33%
SMILES | HP1b chromo inh | PI5P4K alpha inh | BAZ2B inh | PLK1 PBD block | G9a block | JMJD2A Tudor
O=C(NCCCO)/C(=C\c1ccco1)NC(=O)c1ccc(Br)o1 | 32% | 4 | -2% | -3% | 28µM* | -12%
Cc1occc1C(=O)Nc1ccccc1NC(=O)c1ccoc1C | -7% | ? | / | -26% | / | 89µM*
FC(F)OC(Cl)C(F)(F)F (configuration not stated) | / | / | / | / | -1%[12.7 µM] | /
COC(=O)[C@]1(CC(C)C)N[C@H](c2ccc(-c3ccc(F)cc3)c(OC)c2)[C@@H]2C(=O)N(C)C(=O)[C@@H]21 | 9% | -9 | ? | -10% | 17%[2.33 µM] | ?
C#CCSc1nc2sc3c(c2c(=O)n1C)CCC3 | ? | ? | 50µM* | -13% | 45µM* | 79µM*
CC1=NOC(=O)/C1=C\c1ccc(-c2ccc(Br)cc2C(=O)O)o1 | -5% | -22 | ? | 2.7µM* | / | -15%
O=C(Nc1ccccc1)Nn1cnnc1 | 28% | 5 | 0% | -3% | 25% | -12%
CCOC(=O)C(=O)NCC(c1ccco1)S(=O)(=O)c1cccs1 (configuration not stated) | 25% | -5 | -15% | 0% | ? | 11µM*
O=C(O)C1CCCCC1C(=O)Nc1cccc(Br)c1 (configuration not stated) | 25µM* | ? | ? | -20% | 16%[2.33 µM] | 25µM*
Cc1csc(Cn2c(CN(C)C)nc3ccccc3c2=O)n1 | 16% | 1 | -11% | -6% | -36%[12.7 µM] | -20%
COCCNc1nc(-c2ccccc2Cl)nc2ccccc12 | / | / | / | / | 16%[0.501 µM] | /
CCOc1ccc(S(=O)(=O)NCC(c2ccco2)S(=O)(=O)c2ccc(F)cc2)cc1 (configuration not stated) | 5% | / | -12% | / | -32%[59 µM] | -21%
Cc1cc(Nc2ccc(N3CCC(C)CC3)cc2)n2ncnc2n1 | 1% | / | 56µM* | -5% | -50%[12.7 µM] | ?
CCCN1Cc2cccc(C(=O)Nc3cc(Cl)ccc3C)c2C1=O | 21% | / | -6% | / | 5%[59 µM] | -28%
Cc1cnc(NC(=O)c2ccncc2)s1 | 11% | -12 | -29% | 3% | 50µM* | 5%
COC(=O)Cc1c(C)c2c(OCc3nn[nH]n3)cc(C)cc2oc1=O | 24% | 1 | -7% | -3% | 45µM* | -30%
Cc1cc(NC(=O)c2ccc3sc([C@@H]4O[C@H](CO)[C@H](O)[C@H](O)[C@H]4O)nc3c2)no1 | / | 1 | / | -14% | / | /
O=C(NCc1ccccc1)c1ccc(CS(=O)Cc2cccc(Cl)c2)o1 (configuration not stated) | / | 7 | / | -2% | / | /
O=C(C1CC(=O)N(c2ccc3c(c2)OCCO3)C1)N1CCN(c2ccccc2O)CC1 (configuration not stated) | 23% | 2 | -1% | -16% | 68% | -11%
CC12CCC=CC1C(c1cccc([N+](=O)[O-])c1)N(Cc1ccccc1)C2=O (configuration not stated) | -7% | / | / | / | / | ?

Assay outcomes as filed in PubChem BioAssay.
